MCF10A rereplic – A quantitative high throughput screen for small molecules that induce DNA re-replication in MCF 10a normal breast cells; MCF 10A DNA re-replication, Hoechst nuclear intensity, 48 h; Potency, µM (titrated, usually from 46.1 µM), actives largely listed as activators; 2.9% of 350,000 active; also: nearly all actives have a fitted effect of over 50% in size
SW480 rereplic – A quantitative high throughput screen for small molecules that induce DNA re-replication in SW480 colon adenocarcinoma cells; Potency, µM (titrated, usually from 46.1 µM), hits mostly activators; SW480 DNA re-replication, Hoechst DNA content imaging, 48 h; 1.8% of 340,000 active; also: nearly all actives have a fitted effect of over 55% in size
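Image-based DNA-content assay: after two days of treatment, nuclei were labelled with the DNA dye Hoechst and imaged, and hits were compounds raising the count of nuclei showing high fluorescence intensity.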
HT1080NT lethal – qHTS for induction of synthetic lethality in tumor cells producing 2HG: qHTS for the HT-1080-NT fibrosarcoma cell line; Potency, µM (series often up to 46.1 µM), actives largely listed as cytotoxic; HT-1080-NT fibrosarcoma viability, CellTiter-Glo ATP luminescence, 48 h; AID 686970, 2013; 1.6% of 360,000 active;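 also: NT is the 2HG producing partner of a matched IDH1 knockdown line; nearly all actives have a fitted effect of over 55% in size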
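A 48-hour cytotoxicity screen used HT-1080-NT cells plated 2 hours before compound delivery. ATP-based CellTiter-Glo luminescence measured viability, normalized to DMSO and no-cell controls.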
HT1080 IDH1KD tx – qHTS for induction of synthetic lethality in tumor cells producing 2HG: qHTS for the HT-1080-IDH1KD cell line. HT-1080 IDH1 knockdown viability, ATP luminescence, 48 h. Potency, µM (top dose mostly 46.1 µM), hits mostly cytotoxic. 2% of 360,000 active. AID 686971, 2013
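HT-1080-IDH1KD cells (IDH1 knocked down), 750/well in RPMI with 5% FBS, treated with compound 48 h at 37 degrees C. Viability by CellTiter-Glo luminescence, normalised to DMSO and no-cell wells; concentration-response curves classed.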
KB-V1 cytotox – qHTS assay for MDR1-selective chemotherapeutics: Primary screen using the drug-selected MDR subline cells KB-V1; KB-V1 MDR cells viability, CellTiter-Glo, 72 h; 3.4% of 400,000 active; Potency, µM (series often up to 46.1 µM), hits mostly cytotoxic; also: nearly all actives have a fitted effect of over 60% in size
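Cytotoxicity via CellTiter-Glo luminescence after 72 h compound exposure at 37 degrees C. Cells: drug-selected KB-V1 line, DMEM phenol-red free plus 10% FBS. Compounds tested at multiple concentrations; normalized data fitted to concentration-effect curves.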
KB-3-1 tox – qHTS assay for MDR1-selective chemotherapeutics: Primary screen using the parental adenocarcinoma cell KB-3-1; 1.4% of 400,000 active; Potency, µM (series often up to 46.1 µM), hits mostly cytotoxic; KB-3-1 viability, CellTiter-Glo ATP luminescence, 72 h; also: nearly all actives have a fitted effect of over 60% in size
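Multi-concentration cytotoxicity screen in KB-3-1 cells grown in DMEM lacking phenol red with 10% FBS. After 72 h at 37 °C with compound, ATP-dependent luminescence was recorded.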
Hits are given with their value; - = inactive; ? = inconclusive; . = no result given; [ ] = another dose, or the depositor's remark. An excerpt weighted towards active compounds, which were near 8% of everything screened. Calls follow the shape of the dose curve; as a rule, active = well fitted curve in the direction sought with a large enough effect; inconclusive = small, poorly fitted or top-dose-only effect, or another doubt; inactive = no such curve, though single readings can be large; an effect the other way counts as inactive or inconclusive.

SMILES	MCF10A rereplic	SW480 rereplic	HT1080NT lethal	HT1080 IDH1KD tx	KB-V1 cytotox	KB-3-1 tox
Cc1ccc(C)c(S(=O)(=O)Nc2ccccc2C(=O)Nc2cc(C)on2)c1	?	?	?	?	-	?
COc1ccc(Cl)cc1N(C)C(=O)Cc1noc2ccc(C)cc12	.	.	.	.	-	-
COCCn1c(SCc2csc(-c3ccccc3)n2)nc2ccccc21	-	-	?	-	8.2µM	16.4µM
O=C(NC1CCCCC1)C1CCCN(c2nnnn2-c2ccccc2)C1 (stereo not given)	-	-	-	-	16µM	-
COCCn1cnc2c(c1=O)c1nc3ccccc3nc1n2/N=C/c1cccc(OC)c1	?	?	-	-	?	-
COCCNC(=O)CSCc1nc(-c2ccc(SC)cc2)oc1C	-	-	-	-	9.2µM	?
CCOC(=O)c1ccc(NC(=O)Cn2nnc(-c3ccc(C(F)(F)F)cc3)n2)cc1	.	.	.	.	-	-
CCc1ccccc1NC(=O)Nc1nnc(N(CC)c2ccccc2)s1	.	.	.	.	-	-
Cc1ccc(OCC(=O)Oc2cccc(C)c2)cc1	-	-	-	-	-	-
O=C(Nc1cccc(Cl)c1Cl)c1cc(S(=O)(=O)N2CCCc3ccccc32)ccc1F	.	.	.	.	-	-
O=C(NCc1ccccc1CN1CCCCC1)c1ccccc1N1CCCC1=O	-	-	-	-	-	-
CCOc1ccc(-c2cc(C(=O)N3CCN(C)CC3)c3ccccc3n2)cc1	-	-	-	-	-	-
Cc1ccc2[nH]c(C(=O)N/N=C/c3ccccc3O)c(C)c2c1	-	-	?	2.6µM	-	?
Cc1ccc(C2(c3ccc(C)cc3)CC2C(=O)NC(C)C)cc1 (stereo not given)	-	-	?	-	?	?
CCOc1ccc(C(=O)CC(Sc2ccc(C)cc2)C(=O)O)cc1 (stereo not given)	?	?	-	?	-	-
COc1ccc(C(=O)NC(Nc2ccccc2)C(Cl)(Cl)Cl)cc1 (stereo not given)	?	-	-	-	8.2µM	?
Cn1nnnc1N=N/C(=N/Nc1ccccc1)c1ccccc1	?	?	?	7.3µM	?	-
COc1cc(OC)cc(-c2c(-c3cccs3)c3cc(-c4cnc(OC)nc4)ccc3n2C)c1	-	-	-	-	-	?
CCCn1c(=O)c2ccccc2n2c(SCC(=O)N3CCc4ccccc4C3)nnc12	-	-	-	-	2.9µM	-
COc1ccc(CCNC(=O)Cn2nc([N+](=O)[O-])c(Br)c2C)cc1OC	-	-	-	-	-	-
Cc1ccn2c(Nc3ccc4c(c3)OCO4)c(-c3ccco3)nc2c1	.	.	.	.	-	-
Fc1ccc([C@@H]2Nc3ccccc3[C@@H]3C=CC[C@@H]32)cc1	.	.	.	.	-	-
COc1ccc(C(NC(=O)C2CCN(CCOc3ccc(Cl)cc3)CC2)c2cccs2)cc1 (stereo not given)	.	.	21µM	?	-	-
CNC[C@H](CC1CCCCC1)NC[C@H](Cc1ccccc1)NCCC12CC3CC(CC(C3)C1)C2	?	-	21µM	?	18µM	?
CC(C)c1ccc(CN2CCC(n3nccc3NC(=O)C3CCCC3)CC2)cc1	.	.	-	-	5.2µM	-
SMILES	MCF10A rereplic	SW480 rereplic	HT1080NT lethal	HT1080 IDH1KD tx	KB-V1 cytotox	KB-3-1 tox
O=C(CSc1nc2nc(-c3cccs3)cc(C(F)(F)F)c2c(=O)[nH]1)Nc1ccc(F)c(F)c1	18µM	-	?	?	?	15µM
Cc1ccc(-c2noc(-c3ccccc3C(=O)N3CCOCC3)n2)cc1	-	-	-	-	-	-
COc1ccc(S(=O)(=O)N/N=C\c2ccccc2F)cc1	-	-	-	-	-	-
O=C(CSc1n[nH]c(-c2ccccn2)n1)Nc1ccccc1	-	?	?	20.6µM	-	?
CCCOc1cccc(NC(=O)c2c(-c3ccccc3)noc2C)c1	-	-	-	-	-	-
CCC(C)C1NC(=O)C(Cc2ccc(O)cc2)NC(=O)C(N)CSSCC(C(=O)N2CCCC2C(=O)NC(CC(C)C)C(=O)NCC(N)=O)NC(=O)C(CC(N)=O)NC(=O)C(CCC(N)=O)NC1=O (stereo not given)	-	-	.	.	.	.
COc1ccc(-c2c(C)n([O-])c3c([n+]2=O)CCCCC3)cc1OC	-	-	-	-	-	-
Cc1[nH]c(=O)[nH]c(=O)c1S(=O)(=O)N1CCN(c2ccccc2Cl)CC1	.	.	.	.	?	-
O=C(C[n+]1ccccc1)NNc1ccccc1	-	-	2.59µM	4.61µM	-	6.51µM
COc1ccccc1NC(=S)NCC1CCCCC1	?	9.2µM	-	-	-	-
CN(Cc1ccccc1)C(=O)c1ccc(NC(=O)Cc2ccc(NC(=O)C3CCN(C(=O)CCc4ccccc4)CC3)cc2)cc1	14.6µM	?	-	?	-	-
Clc1cccc(OCCN2CCN(CCOc3cccc(Cl)c3)CC2)c1	?	?	?	?	-	16µM
COc1cc(/C=N/NC(=O)c2ccc(NC(=O)C3CCCCC3)cc2)ccc1O	-	-	?	12µM	-	-
O=C(c1csc(Nc2ccccc2Cl)n1)N1CCCC1	-	-	-	-	21µM	-
O=c1[nH]c(C2CCN(S(=O)(=O)c3ccc(S(=O)(=O)NC4CC4)cc3)CC2)nc2c1nnn2Cc1cccc(F)c1	-	?	?	-	-	?
Cc1nn(CC(=O)NCc2ccc(-n3cccn3)cc2)c(C)c1[N+](=O)[O-]	-	0.517µM	-	-	-	-
Cc1ccc(/C=N/NC(=O)c2nnn(-c3nonc3N)c2CNc2ccccc2)cc1	-	-	-	-	-	-
CCOC(=O)c1ccc(N2C(=O)c3n[nH]c(C)c3C2c2ccccc2)cc1 (stereo not given)	-	-	-	-	13µM	-
COCCOC(=O)N/C=C\c1nc2ccccc2c(=O)[nH]1	?	16.4µM	?	?	-	?
Cc1occc1C(=O)N/N=C/C=C/c1ccc(N(C)C)cc1	?	0.012µM	?	?	-	-
CCOc1ccccc1N1CCN(C(=O)c2ccc3nc(N)sc3c2)CC1	?	-	-	-	?	-
CCNc1nc(NCC)nc(N/N=C/c2ccc([N+](=O)[O-])o2)n1	-	?	-	-	21µM	?
CCOC(=O)CCS(=O)(=O)c1nc(-c2ccccc2)cc(C(F)(F)F)n1	?	-	?	5.17µM	-	?
Cc1ccc(CSc2nc3c(c(N(C)C)n2)CCCC3)cc1	13µM	15µM	-	?	?	?
CC1=NN(C(=O)c2csc(C)c2)C(O)(C(F)(F)F)C1 (stereo not given)	-	-	-	-	-	-
SMILES	MCF10A rereplic	SW480 rereplic	HT1080NT lethal	HT1080 IDH1KD tx	KB-V1 cytotox	KB-3-1 tox
CCn1c(=O)c2ccccc2n2c(SCC(=O)N3CCc4ccccc4C3)nnc12	-	-	-	-	-	-
Cc1nn(C(C)(C)C)c(OC(=O)c2ccc3c(c2)OCO3)c1Sc1ccccc1	-	-	-	?	-	-
CCc1ccc2nc(N(CCCN(C)C)C(=O)c3ccc(S(=O)(=O)N4CCCc5ccccc54)cc3)sc2c1	?	-	?	?	9.2µM	?
CCc1ccc(-c2cc(C)no2)cc1S(=O)(=O)NCc1ccccc1OC	-	-	-	-	-	-
O=C(C[n+]1c2ccccc2cc2ccccc21)c1ccc(F)cc1	.	.	.	.	-	?
CCN(CC(O)CON=C1c2ccccc2-c2ccccc21)S(=O)(=O)c1ccc(C)cc1 (stereo not given)	?	-	-	-	18µM	-
